Data from PubChem BioAssay.
“And” between values parts separate entries of the source, which are not always exact repeats. Identical values can stand only once. For part of these data: Entries with a potency or affinity are not part of this list. A structure can be active in one record and inactive in another. The source made the active and inactive calls. Unless noted, no rule for the calls is given here.

Columns and labels:
[1] = antimalarial activity against Dd2 strain (AID 2302;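 active = growth inhibition above 50% at the single 2 µM test dose, taken to imply half-maximal potency below 2 µM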;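 also: 0% = DMSO untreated growth and 100% = chloroquine plus artemisinin killed control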); details: P. falciparum Dd2 in RBCs, LDH growth readout, 72 h; at 2 µM; stronger effect = higher value
[2] = human hepatoma cell viability loss – ATP luminescence, cytotoxicity control for P. falciparum antimalarial project, primary screen (AID 2303;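 active = inhibition above 50%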;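 also: 0% = DMSO wells and 100% = digitonin-killed cells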); details: HepG2 viability, 24-48 h, at 10 µM, stronger effect = higher value
[3] = biological target: L-lactate dehydrogenase (Plasmodium falciparum (isolate CDC / Honduras)) (UniProt Q27743); test: PfLDH activity inhibition – cell lysate, 3D7 strain, counter-screen for P. falciparum growth inhibition project (AID 2304);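 also: 0% = vehicle and 100% = reference inhibitor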; details: P. falciparum 3D7 crude extract, LDH APAD/NBT absorbance; at 2 µM; stronger effect = higher value
[4] = inhibition of 3D7 malaria parasite growth – strain 3D7 (AID 2306);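 also: 0% = DMSO wells and 100% = chloroquine plus artemisinin control wells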; details: P. falciparum 3D7 erythrocytic growth, LDH absorbance, 72 h; at 2 µM; stronger effect = higher value
[5] = biological target: Calcium-dependent protein kinase 1 (Plasmodium falciparum (isolate 3D7)) (UniProt P62344); test: PfCDPK1 kinase inhibitors, biochemical, TCAMS library (AID 1159585; cut-off not given, nearly all actives have IC50 up to about 0.98 µM;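 also: inhibitors leave more ATP so luminescence rises with inhibition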); details: recombinant PfCDPK1, Kinase-Glo ATP depletion luminescence
[6] = biological target: Plasmodium falciparum protein kinase 6 (PK6, PF3D7_1337100) (UniProt Q8IDW1); test: PfPK6 kinase inhibitors, biochemical, TCAMS library (AID 1159586); details: recombinant PfPK6, Kinase-Glo ATP depletion luminescence
[7] = biological target: Protein kinase 7 (PK7), Plasmodium falciparum 3D7 (PF3D7_0213400) (UniProt Q7YTF7); test: inhibition of Plasmodium PK7 catalytic activity – biochemical, TCAMS antimalarial set, Kinase-Glo luminescence (AID 1159587); details: recombinant PfPK7, Kinase-Glo ATP depletion luminescence
[8] = biological target: Calcium-dependent protein kinase 4 (Plasmodium falciparum (isolate 3D7)) (UniProt Q8IBS5); test: PfCDPK4 kinase inhibitors, biochemical, TCAMS library (AID 1159588; cut-off not given, nearly all actives have IC50 up to about 0.91 µM); details: recombinant PfCDPK4, Kinase-Glo ATP depletion luminescence
Chain of Calcium-dependent protein kinase 4 (Plasmodium falciparum (isolate 3D7)) (Q8IBS5 whole entry, looked up): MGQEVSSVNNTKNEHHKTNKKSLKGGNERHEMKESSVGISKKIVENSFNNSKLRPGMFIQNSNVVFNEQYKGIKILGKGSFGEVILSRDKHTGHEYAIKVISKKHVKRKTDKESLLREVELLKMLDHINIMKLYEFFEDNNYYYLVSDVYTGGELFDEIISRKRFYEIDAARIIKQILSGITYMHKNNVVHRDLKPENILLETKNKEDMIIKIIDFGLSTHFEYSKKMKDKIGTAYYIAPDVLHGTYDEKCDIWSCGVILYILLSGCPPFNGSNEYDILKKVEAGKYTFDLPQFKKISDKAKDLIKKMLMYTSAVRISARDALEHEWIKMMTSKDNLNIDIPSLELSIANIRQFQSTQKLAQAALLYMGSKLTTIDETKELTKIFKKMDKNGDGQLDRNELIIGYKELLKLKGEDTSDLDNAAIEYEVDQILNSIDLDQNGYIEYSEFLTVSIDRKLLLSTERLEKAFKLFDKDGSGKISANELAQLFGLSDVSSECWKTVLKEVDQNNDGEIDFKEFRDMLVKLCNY

Chain of Plasmodium falciparum protein kinase 6 (PK6, PF3D7_1337100) (Q8IDW1 1-305): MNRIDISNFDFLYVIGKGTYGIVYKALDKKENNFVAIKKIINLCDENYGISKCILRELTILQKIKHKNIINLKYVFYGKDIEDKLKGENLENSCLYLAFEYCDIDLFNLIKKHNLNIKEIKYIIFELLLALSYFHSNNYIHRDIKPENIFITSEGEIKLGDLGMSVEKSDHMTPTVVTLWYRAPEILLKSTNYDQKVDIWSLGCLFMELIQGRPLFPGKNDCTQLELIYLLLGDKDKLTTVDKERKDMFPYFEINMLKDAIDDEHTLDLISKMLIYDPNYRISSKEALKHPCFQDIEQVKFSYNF
Chain of Protein kinase 7 (PK7), Plasmodium falciparum 3D7 (PF3D7_0213400) (Q7YTF7 1-343): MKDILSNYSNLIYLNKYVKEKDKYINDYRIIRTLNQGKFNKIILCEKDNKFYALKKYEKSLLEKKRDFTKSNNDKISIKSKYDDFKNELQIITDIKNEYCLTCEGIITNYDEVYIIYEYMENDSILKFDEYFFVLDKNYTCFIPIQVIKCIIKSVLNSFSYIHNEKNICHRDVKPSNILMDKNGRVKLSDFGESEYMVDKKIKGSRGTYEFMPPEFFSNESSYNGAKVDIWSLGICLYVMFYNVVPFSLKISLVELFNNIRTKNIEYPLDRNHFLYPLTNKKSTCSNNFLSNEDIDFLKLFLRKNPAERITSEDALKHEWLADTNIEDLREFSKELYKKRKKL
Chain of Calcium-dependent protein kinase 1 (Plasmodium falciparum (isolate 3D7)) (P62344 whole entry, looked up): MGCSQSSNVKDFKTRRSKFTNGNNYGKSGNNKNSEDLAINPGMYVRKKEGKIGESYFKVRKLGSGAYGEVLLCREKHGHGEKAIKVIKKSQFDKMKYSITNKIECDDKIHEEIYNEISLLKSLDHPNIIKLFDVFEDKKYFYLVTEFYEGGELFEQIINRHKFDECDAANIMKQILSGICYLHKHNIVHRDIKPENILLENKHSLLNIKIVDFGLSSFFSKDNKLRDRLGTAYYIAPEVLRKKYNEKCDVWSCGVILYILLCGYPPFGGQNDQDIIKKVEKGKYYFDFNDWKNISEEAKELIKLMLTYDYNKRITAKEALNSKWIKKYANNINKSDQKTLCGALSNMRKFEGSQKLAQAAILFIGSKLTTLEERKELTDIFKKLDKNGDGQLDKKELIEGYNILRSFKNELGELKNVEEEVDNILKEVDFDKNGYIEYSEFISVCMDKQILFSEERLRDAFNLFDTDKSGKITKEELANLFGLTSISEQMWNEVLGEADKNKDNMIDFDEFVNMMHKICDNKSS
Chain of L-lactate dehydrogenase (Plasmodium falciparum (isolate CDC / Honduras)) (Q27743 whole entry, looked up): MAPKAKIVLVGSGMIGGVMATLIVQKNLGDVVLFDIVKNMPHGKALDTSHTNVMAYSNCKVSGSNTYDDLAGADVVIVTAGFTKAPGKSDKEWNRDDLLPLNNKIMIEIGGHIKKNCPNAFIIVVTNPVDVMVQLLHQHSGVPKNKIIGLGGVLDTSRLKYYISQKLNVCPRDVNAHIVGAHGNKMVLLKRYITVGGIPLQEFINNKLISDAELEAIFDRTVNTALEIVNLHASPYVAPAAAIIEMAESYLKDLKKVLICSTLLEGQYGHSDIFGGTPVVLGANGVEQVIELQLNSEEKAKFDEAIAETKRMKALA

Oc1ccccc1CNCC(O)c1cc(C(F)(F)F)cc(C(F)(F)F)c1 (configuration not stated)
active: growth inhibition [1] 100% | growth inhibition [4] 99%
inactive: inhibition [2] 15% | inhibition [3] 4% | outcome [5] | outcome [6] | outcome [7] | outcome [8]

CCN(Cc1ccccc1)CC(O)c1ccc(Cl)c(Cl)c1 (configuration not stated)
active: growth inhibition [1] 71% | growth inhibition [4] 96%
inactive: inhibition [2] 2% | inhibition [3] 1% | outcome [5] | outcome [6] | outcome [7] | outcome [8]

O=C(/C=C/c1ccc(Cl)c(Cl)c1)NC1CCC(N2CCC(c3c[nH]c4ccc(O)cc34)CC2)CC1 (configuration not stated)
active: growth inhibition [4] 97%
inactive: growth inhibition [1] 16% | inhibition [2] 10% | inhibition [3] -9% | outcome [5] | outcome [6] | outcome [7] | outcome [8]

Cc1ccc(CC(C)NC[C@H](O)c2cccc(Cl)c2)cc1 (some centres not stated)
inactive: growth inhibition [1] 47% | inhibition [2] 15% | inhibition [3] -3% | outcome [5] | outcome [6] | outcome [7] | outcome [8]
active: growth inhibition [4] 96%

CS(=O)(=O)Nc1ccc2c(C3CCN(CC4CCN(C(=O)/C=C/c5ccc(Cl)c(Cl)c5)CC4)CC3)c[nH]c2c1
active: growth inhibition [1] 70% | growth inhibition [4] 99%
inactive: inhibition [2] 28% | inhibition [3] -3% | outcome [5] | outcome [6] | outcome [7] | outcome [8]

O=C(NC1CCC(CN2CCC(c3c[nH]c4ccccc34)CC2)CC1)c1cn(Cc2ccccc2)c2ccccc12 (configuration not stated)
inactive: growth inhibition [1] 48% | inhibition [3] -3% | outcome [5] | outcome [6] | outcome [7] | outcome [8]
active: inhibition [2] 84% | growth inhibition [4] 91%

COc1ccc(CCNCc2ccc3c(C)cc(N)nc3c2)cc1
inactive: inhibition [2] 12% | inhibition [3] 0% | outcome [5] | outcome [6] | outcome [7] | outcome [8]
active: growth inhibition [1] 69% | growth inhibition [4] 101%

COC(C(=O)OCCC1CCCN1C)(c1ccccc1)C1CCCCC1 (configuration not stated)
inactive: growth inhibition [1] 5% | inhibition [2] 3% | inhibition [3] 4% | outcome [5] | outcome [6] | outcome [7] | outcome [8]
active: growth inhibition [4] 100%

CCOC(C(=O)OCC1CCCN1C(C)C)(c1ccccc1)c1ccccc1 (configuration not stated)
active: growth inhibition [4] 98%
inactive: growth inhibition [1] 2% | inhibition [2] -1% | inhibition [3] -3% | outcome [5] | outcome [6] | outcome [7] | outcome [8]

COC(=O)c1ccc(CC(C)NCC(O)c2cccc(SC(F)(F)F)c2)cc1 (configuration not stated)
active: growth inhibition [1] 72% | growth inhibition [4] 96%
inactive: inhibition [2] 7% | inhibition [3] -2% | outcome [5] | outcome [6] | outcome [7] | outcome [8]

CCCc1c(C(=O)NC2CCC(CN3CCC(c4c[nH]c5ccccc45)CC3)CC2)cnn1-c1ccc(Cl)cc1 (configuration not stated)
inactive: growth inhibition [1] 37% | inhibition [3] 1% | outcome [5] | outcome [6] | outcome [7] | outcome [8]
active: inhibition [2] 53% | growth inhibition [4] 90%

O=C(CNC1CCCCC1)c1ccc(O)c(O)c1
inactive: inhibition [3] 4% | outcome [5] | outcome [6] | outcome [7] | outcome [8]
active: growth inhibition [1] 99% | inhibition [2] 61% | growth inhibition [4] 102%

O=C(NC1CCC(CN2CCC(c3c[nH]c4ccccc34)CC2)CC1)c1[nH]c(=O)[nH]c(=O)c1F (configuration not stated)
inactive: inhibition [2] 5% | inhibition [3] -2% | outcome [5] | outcome [6] | outcome [7] | outcome [8]
active: growth inhibition [1] 59% | growth inhibition [4] 99%

COc1ccc(CC(C)NCC(O)c2cccc(Cl)c2)cc1C (configuration not stated)
inactive: inhibition [2] 11% | inhibition [3] -6% | outcome [5] | outcome [6] | outcome [7] | outcome [8]
active: growth inhibition [1] 78% | growth inhibition [4] 89%

OC1(c2ccc(Cl)c(C(F)(F)F)c2)CCN(CCOC2c3ccccc3CSc3ccc(Cl)cc32)CC1 (configuration not stated)
active: growth inhibition [1] 58% | growth inhibition [4] 95%
inactive: inhibition [2] 3% | inhibition [3] 6% | outcome [5] | outcome [6] | outcome [7] | outcome [8]

CN(C(=O)OCc1ccccc1)C1CCC(CCN2CCC3(CC2)C(=O)NCN3c2cccc(C(F)(F)F)c2)(c2ccccc2)CC1 (configuration not stated)
active: growth inhibition [1] 72% | growth inhibition [4] 80%
inactive: inhibition [2] 19% | inhibition [3] -2% | outcome [5] | outcome [6] | outcome [7] | outcome [8]

O=C(NC1CCC(CN2CCC(c3c[nH]c4ccccc34)CC2)CC1)c1cc(-c2ccccc2)c(C(F)(F)F)s1 (configuration not stated)
active: growth inhibition [1] 101% | inhibition [2] 55% | growth inhibition [4] 100%
inactive: inhibition [3] 2% | outcome [5] | outcome [6] | outcome [7] | outcome [8]

O=C(/C=C/c1ccc(Cl)c(Cl)c1)NCCC1CCC(N2CCC(c3c[nH]c4ccccc34)CC2)CC1 (configuration not stated)
inactive: inhibition [3] -1% | outcome [5] | outcome [6] | outcome [7] | outcome [8]
active: growth inhibition [1] 99% | inhibition [2] 91% | growth inhibition [4] 102%

Cc1[nH]c2ccc(O)cc2c1C1CCN(CC2CCN(C(=O)/C=C/c3ccc(Cl)c(Cl)c3)CC2)CC1
inactive: inhibition [2] 23% | inhibition [3] -13% | outcome [5] | outcome [6] | outcome [7] | outcome [8]
active: growth inhibition [1] 99% | growth inhibition [4] 99%

CC[C@H]1CN2CC[C@@H]1C[C@H]2[C@H](O)c1cc(N2CCC(CO)CC2)nc2ccc(OC)cc12
active: growth inhibition [1] 99% | growth inhibition [4] 99%
inactive: inhibition [2] 4% | inhibition [3] -1% | outcome [5] | outcome [6] | outcome [7] | outcome [8]

CCOC(=O)CCCN1C(=O)CN=C(c2ccccc2)c2cc(Cl)ccc21
active: inhibition [2] 54% | growth inhibition [4] 97%
inactive: growth inhibition [1] 47% | inhibition [3] -8% | outcome [5] | outcome [6] | outcome [7] | outcome [8]

CC1=CC(=O)[C@@H](O)[C@]2(C)[C@H]3[C@@]4(O)OC[C@@]35[C@@H](C[C@@H]12)OC(=O)C[C@H]5[C@@H](C)[C@H]4O
inactive: inhibition [2] 38% | inhibition [3] 4% | outcome [5] | outcome [6] | outcome [7] | outcome [8]
active: growth inhibition [1] 98% | growth inhibition [4] 99%

CN(c1ccc(NC(=O)CCOc2ccccc2)cc1)C1CCN(Cc2cccc(O)c2)CC1
active: growth inhibition [4] 89%
inactive: growth inhibition [1] -1% | inhibition [2] 18% | inhibition [3] 3% | outcome [5] | outcome [6] | outcome [7] | outcome [8]

CC[C@H]1CN2CC[C@H]1C[C@H]2C(O)c1cc(OC)nc2ccccc12 (some centres not stated)
inactive: inhibition [2] -2% | inhibition [3] -1% | outcome [5] | outcome [6] | outcome [7] | outcome [8]
active: growth inhibition [1] 98% | growth inhibition [4] 100%

OC(CNC1CCCCCCC1)c1ccc(Cl)c(Cl)c1 (configuration not stated)
active: growth inhibition [1] 99% | growth inhibition [4] 100%
inactive: inhibition [2] 17% | inhibition [3] -5% | outcome [5] | outcome [6] | outcome [7] | outcome [8]

CN(c1cc(NC(=O)c2cccs2)ccn1)C1CCN(Cc2cccc(F)c2)CC1
inactive: inhibition [2] -1% | inhibition [3] 4% | outcome [5] | outcome [6] | outcome [7] | outcome [8]
active: growth inhibition [1] 95% | growth inhibition [4] 94%

CC(Cc1ccc(OC2CCCCC2)cc1)NCC(O)c1cccc(Cl)c1 (configuration not stated)
inactive: inhibition [3] -4% | outcome [5] | outcome [6] | outcome [7] | outcome [8]
active: growth inhibition [1] 99% | inhibition [2] 66% | growth inhibition [4] 99%

CSc1ccc(C[C@@H](C)NC[C@H](O)c2cccc(Cl)c2)cc1
inactive: inhibition [2] 8% | inhibition [3] 2% | outcome [5] | outcome [6] | outcome [7] | outcome [8]
active: growth inhibition [1] 96% | growth inhibition [4] 97%

O=C(NC1CCC(CN2CCC(c3c[nH]c4ccccc34)CC2)CC1)c1cc2ccccc2s1 (configuration not stated)
active: growth inhibition [4] 98% and 101%
43% (inactive) and 68% (active): growth inhibition [1]
inactive: inhibition [2] 44% | inhibition [3] 4% and 5% | outcome [5] | outcome [6] | outcome [7] | outcome [8]

COc1cccc(C2(NC[C@@H](O)[C@H](Cc3ccccc3)NC(=O)c3ccccc3)CCCCC2)c1
active: growth inhibition [1] 67% | growth inhibition [4] 97%
inactive: inhibition [2] 14% | inhibition [3] -2% | outcome [5] | outcome [6] | outcome [7] | outcome [8]

CNCCCCCCc1ccc(CC(C)NCC(O)c2cccc(Cl)c2)cc1 (configuration not stated)
active: growth inhibition [1] 76% | growth inhibition [4] 94%
inactive: inhibition [2] 22% | inhibition [3] 4% | outcome [5] | outcome [6] | outcome [7] | outcome [8]

O=C(/C=C/c1ccc(Cl)c(Cl)c1)N1CCC(CN2CCC(c3c(-c4ccccc4)[nH]c4ccccc34)CC2)CC1
active: growth inhibition [1] 99% | growth inhibition [4] 101%
inactive: inhibition [2] 43% | inhibition [3] -8% | outcome [5] | outcome [6] | outcome [7] | outcome [8]

Oc1ccc2[nH]cc(C3=CCN(Cc4ccccc4)CC3)c2c1
inactive: inhibition [2] 1% | inhibition [3] 7% | outcome [5] | outcome [6] | outcome [7] | outcome [8]
active: growth inhibition [1] 67% | growth inhibition [4] 94%

N#Cc1ccc(N(CC(=O)NCCc2ccccc2)CC2CC2)c2ccccc12
active: growth inhibition [4] 99%
inactive: growth inhibition [1] 48% | inhibition [2] 0% | inhibition [3] -3% | outcome [5] | outcome [6] | outcome [7] | outcome [8]

COC(=O)c1ccc(CC(C)NCC(O)c2cccc(Cl)c2Cl)cc1 (configuration not stated)
inactive: inhibition [2] -1% | inhibition [3] -6% | outcome [5] | outcome [6] | outcome [7] | outcome [8]
active: growth inhibition [1] 98% | growth inhibition [4] 98%

Cc1[nH]c2ccccc2c1C1=CCN(CCCCC2(C)C(=O)Nc3ccccc32)CC1 (configuration not stated)
inactive: inhibition [2] 8% | inhibition [3] -4% | outcome [5] | outcome [6] | outcome [7] | outcome [8]
active: growth inhibition [1] 89% | growth inhibition [4] 94%

Cc1ccc2c(C3=CCN(CCCCC4(C)C(=O)Nc5c(F)cccc54)CC3)c(C)[nH]c2c1 (configuration not stated)
inactive: inhibition [2] 5% | inhibition [3] -4% | outcome [5] | outcome [6] | outcome [7] | outcome [8]
active: growth inhibition [1] 89% | growth inhibition [4] 95%

O=C(/C=C/c1ccc(Cl)c(Cl)c1)N1CCC(CN2CC[C@H](c3c[nH]c4ccccc34)[C@@H](O)C2)CC1
inactive: growth inhibition [1] 14% | inhibition [2] 37% | inhibition [3] -7% | outcome [5] | outcome [6] | outcome [7] | outcome [8]
active: growth inhibition [4] 99%

C/C=C1/CN2CC[C@H]1C[C@H]2[C@H](O)c1ccnc2ccc(O)cc12
active: growth inhibition [4] 99%
inactive: growth inhibition [1] 11% | inhibition [2] -2% | inhibition [3] -3% | outcome [5] | outcome [6] | outcome [7] | outcome [8]
